In PubChem BioAssay AID1159580 (chemical genetic matrix, 2015):
Among all 5,500 compounds or so, about 2,000 (36%) were called active. Another 18% or so got no clear call; they are omitted. Rule as the data show it: active = normalized growth mostly below about 0.91 (no sharp cut-off); inconclusive = no clear call, values can overlap the other calls; inactive = mostly above about 0.92. Some of the results follow.

Assay: chemical genetic growth profiling, strain panel (AID 1159580);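 also: tested at 20 µM; growth read once vehicle control cultures reached saturation at 30 °C; 1 = growth at the plate median or of vehicle wells; lower values mean less growth of the strain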
Settings: growth OD

Measured: normalized growth

CCCCc1nc(Cl)c(CO)n1Cc1ccc(-c2ccccc2-c2nn[nH]n2)cc1
inactive: S. cerevisiae deletion strains, locus YJR075W, strain HOC1, active compounds read low 0.999 | S. cerevisiae deletion strains, locus YKL009W, strain mrt4, active compounds read low 0.985 | S. cerevisiae deletion strains, locus YKL068W, active compounds read low 0.997 | S. cerevisiae deletion strains, locus YKL085W, strain MDH1 (second series), active compounds read low 0.992 | S. cerevisiae deletion strains, locus YKL085W, strain MDH1, active compounds read low 0.992 | S. cerevisiae deletion strains, locus YKL160W, strain elf1, active compounds read low 0.991 | S. cerevisiae deletion strains, locus YKL190W, strain CNB1, active compounds read low 1.01 | S. cerevisiae deletion strains, locus YKR001C, strain vps1, active compounds read low 0.99 | S. cerevisiae deletion strains, locus YKR026C, strain gcn3, active compounds read low 0.988 | S. cerevisiae deletion strains, locus YKR091W, strain srl3, active compounds read low 0.991 | S. cerevisiae deletion strains, locus YLL001W, strain dnm1, active compounds read low 0.98 | S. cerevisiae deletion strains, locus YLL026W, active compounds read low 0.992 | S. cerevisiae deletion strains, locus YLL041C, strain sdh2, active compounds read low 0.992 | S. cerevisiae deletion strains, locus YLR027C, strain aat2, active compounds read low 0.993 | S. cerevisiae deletion strains, locus YLR039C, strain RIC1, active compounds read low 1.02 | S. cerevisiae deletion strains, locus YLR058C, strain SHM2, active compounds read low 0.997 | S. cerevisiae deletion strains, locus YLR102C, strain apc9, active compounds read low 0.994 | S. cerevisiae deletion strains, locus YLR113W, strain HOG1, active compounds read low 1.01 | S. cerevisiae deletion strains, locus YLR221C, strain rsa3, active compounds read low 0.987 | S. cerevisiae deletion strains, locus YLR258W, strain gsy2, active compounds read low 0.998 | S. cerevisiae deletion strains, locus YLR262C, strain YPT6 (second series), active compounds read low 0.995 | S. cerevisiae deletion strains, locus YLR262C, strain YPT6, active compounds read low 1.04 | S. cerevisiae deletion strains, locus YLR268W, strain sec22, active compounds read low 0.999 | S. cerevisiae deletion strains, locus YLR320W, strain mms22, active compounds read low 0.985 | S. cerevisiae deletion strains, locus YLR330W, strain CHS5, active compounds read low 1.01 | S. cerevisiae deletion strains, locus YLR342W, strain FKS1 (second series), active compounds read low 0.997 | S. cerevisiae deletion strains, locus YLR342W, strain FKS1, active compounds read low 1.01 | S. cerevisiae deletion strains, locus YLR357W, strain rsc2, active compounds read low 0.993 | S. cerevisiae deletion strains, locus YLR370C, strain arc18, active compounds read low 0.987 | S. cerevisiae deletion strains, locus YLR371W, strain rom2, active compounds read low 0.997 | S. cerevisiae deletion strains, locus YLR384C, strain iki3, active compounds read low 0.974 | S. cerevisiae deletion strains, locus YLR418C, strain cdc73, active compounds read low 1 | S. cerevisiae deletion strains, locus YML016C, strain PPZ1, active compounds read low 1 | S. cerevisiae deletion strains, locus YML032C, strain rad52, active compounds read low 1 | S. cerevisiae deletion strains, locus YML120C, strain ndi1, active compounds read low 0.981 | S. cerevisiae deletion strains, locus YML124C, strain tub3, active compounds read low 0.997 | S. cerevisiae deletion strains, locus YMR058W, strain fet3, active compounds read low 1 | S. cerevisiae deletion strains, locus YMR078C, strain ctf18, active compounds read low 0.999 | S. cerevisiae deletion strains, locus YMR125W, strain sto1, active compounds read low 0.982 | S. cerevisiae deletion strains, locus YMR129W, active compounds read low 0.994 | S. cerevisiae deletion strains, locus YMR205C, strain PFK2, active compounds read low 0.998 | S. cerevisiae deletion strains, locus YMR223W, strain ubp8, active compounds read low 1 | S. cerevisiae deletion strains, locus YMR231W, strain pep5, active compounds read low 0.982 | S. cerevisiae deletion strains, locus YMR263W, strain SAP30, active compounds read low 1.02 | S. cerevisiae deletion strains, locus YMR307W, strain GAS1, active compounds read low 0.911 | S. cerevisiae deletion strains, locus YNL067W, strain RPL9B, active compounds read low 1.02 | S. cerevisiae deletion strains, locus YNL071W, strain lat1, active compounds read low 1 | S. cerevisiae deletion strains, locus YNL128W, strain TEP1, active compounds read low 1.01 | S. cerevisiae deletion strains, locus YNL153C, strain GIM3, active compounds read low 1.01 | S. cerevisiae deletion strains, locus YNL183C, strain NPR1, active compounds read low 1.01 | S. cerevisiae deletion strains, locus YNL209W, strain ssb2, active compounds read low 0.979 | S. cerevisiae deletion strains, locus YNL233W, strain BNI4, active compounds read low 1.02 | S. cerevisiae deletion strains, locus YNL248C, strain rpa49, active compounds read low 0.996 | S. cerevisiae deletion strains, locus YNL250W, strain rad50, active compounds read low 0.993 | S. cerevisiae deletion strains, locus YNL271C, strain bni1, active compounds read low 0.995 | S. cerevisiae deletion strains, locus YNL298W, strain CLA4, active compounds read low 0.989 | S. cerevisiae deletion strains, locus YNL307C, strain MCK1, active compounds read low 1.02 | S. cerevisiae deletion strains, locus YNL322C, strain KRE1 (second series), active compounds read low 0.971 | S. cerevisiae deletion strains, locus YNL322C, strain KRE1, active compounds read low 1.01 | S. cerevisiae deletion strains, locus YNR049C, strain mso1, active compounds read low 0.985 | S. cerevisiae deletion strains, locus YNR052C, strain pop2, active compounds read low 0.99 | S. cerevisiae deletion strains, locus YOL006C, strain TOP1, active compounds read low 1.04 | S. cerevisiae deletion strains, locus YOL012C, strain htz1 0.901 | S. cerevisiae deletion strains, locus YOL147C, strain pex11, active compounds read low 1 | S. cerevisiae deletion strains, locus YOR001W, strain rrp6, active compounds read low 0.978 | S. cerevisiae deletion strains, locus YOR061W, strain CKA2, active compounds read low 1.01 | S. cerevisiae deletion strains, locus YOR069W, strain VPS5, active compounds read low 1 | S. cerevisiae deletion strains, locus YOR070C, strain gyp1, active compounds read low 0.986 | S. cerevisiae deletion strains, locus YOR080W, strain dia2, active compounds read low 0.978 | S. cerevisiae deletion strains, locus YOR083W, strain WHI5, active compounds read low 0.981 | S. cerevisiae deletion strains, locus YOR106W, strain vam3, active compounds read low 1 | S. cerevisiae deletion strains, locus YOR136W, strain idh2, active compounds read low 1 | S. cerevisiae deletion strains, locus YOR144C, strain elg1, active compounds read low 1 | S. cerevisiae deletion strains, locus YOR184W, strain ser1, active compounds read low 1 | S. cerevisiae deletion strains, locus YOR231W, strain MKK1, active compounds read low 0.965 | S. cerevisiae deletion strains, locus YOR265W, strain rbl2, active compounds read low 0.999 | S. cerevisiae deletion strains, locus YOR270C, strain vph1, active compounds read low 0.97 | S. cerevisiae deletion strains, locus YOR290C, strain snf2, active compounds read low 1 | S. cerevisiae deletion strains, locus YOR316C, strain cot1, active compounds read low 0.999 | S. cerevisiae deletion strains, locus YPL051W, strain arl3, active compounds read low 0.99 | S. cerevisiae deletion strains, locus YPL055C, strain LGE1, active compounds read low 1.01 | S. cerevisiae deletion strains, locus YPL078C, strain atp4, active compounds read low 0.985 | S. cerevisiae deletion strains, locus YPL106C, strain sse1, active compounds read low 0.964 | S. cerevisiae deletion strains, locus YPL240C, strain hsp82, active compounds read low 1.02 | S. cerevisiae deletion strains, locus YPL241C, strain CIN2, active compounds read low 1.01 | S. cerevisiae deletion strains, locus YPL256C, strain CLN2, active compounds read low 0.967 | S. cerevisiae deletion strains, locus YPR119W, strain clb2, active compounds read low 0.995 | S. cerevisiae deletion strains, locus YPR141C, strain kar3, active compounds read low 1 | S. cerevisiae deletion strains, locus YPR163C, strain tif3, active compounds read low 1.01 | S. cerevisiae deletion strains, locus YPR167C, strain met16, active compounds read low 0.998 | S. cerevisiae deletion strains, strain wtn01, active compounds read low 0.989 | S. cerevisiae strains, strain wild type, active compounds read low 1.01
